Among the data in PubChem BioAssay (NCI) are growth values, retold here.

Among the test systems are NCI-H23 lung; NCI-H226 lung; NCI-H322M lung; HOP-62 NSCLC; NCI-H460 lung; HOP-92 NSCLC; NCI-H522 lung; A549/ATCC NSCLC; COLO 205 colon; DU-145 prostate; K-562 leukemia; MALME-3M melanoma; MDA-MB-231 breast; RXF 393 renal; SF-268 CNS; SF-295 CNS; SF-539 CNS; UACC-257 melanoma; M14 melanoma; 786-0 renal.
Assay in all cases: NCI-60 one-dose screen, 48 h (100 = growth as untreated, 0 = no growth, -100 = all killed)
Common to all, as to details: 10 µM unless noted

The panel holds about 83,000 compounds, 20% with a hit somewhere; the sample as a whole holds those more often.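 Values shown are percent growth following 48 h exposure of cells in 96-well plates to a single concentration of compound; below 10 was considered active.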 Unmarked numbers belong to inactive results. Active and inactive are the calls of the source.

As for `CS(=O)(=O)Nc1cc(-c2cc3ncc(C#N)c(Nc4ccc(Oc5ccccc5)c(Cl)c4)c3s2)cnc1Cl`, the growth is 56.6% in the experiment on NCI-H23 lung; 64.3% in the experiment on NCI-H226 lung; 26.9% with NCI-H322M lung; 54.8% in the experiment on HOP-62 NSCLC; 21.7% in the experiment on NCI-H460 lung; 45.6% in the experiment with HOP-92 NSCLC. Also, the growth with NCI-H522 lung was 32.4%; with A549/ATCC NSCLC, 55.2%; with COLO 205 colon, 66.9%; in the experiment on DU-145 prostate, 48.1%; in the experiment on K-562 leukemia it was 51.5%; in the experiment on MALME-3M melanoma, 74.5%. The growth in the experiment with MDA-MB-231 breast is 45.3%; with RXF 393 renal, 15.9%; in the experiment with SF-268 CNS it was 52.8%; in the experiment on SF-295 CNS it was 38.4%; in the experiment on SF-539 CNS, 57.8%; in the experiment with UACC-257 melanoma it was 68.2%. In addition, the growth in the experiment with M14 melanoma is 50.1%.

`Oc1ccc(CCCCCCc2ccc(O)cc2)cc1`: the growth in the experiment on NCI-H23 lung is 59.5%; in the experiment with NCI-H226 lung, 101%; in the experiment on NCI-H322M lung it was 92%; in the experiment on HOP-62 NSCLC it was 80.6%; in the experiment with NCI-H460 lung it was 46.4%; with HOP-92 NSCLC, 64%. Besides, the growth is 56.6% with NCI-H522 lung; 47.6% in the experiment on A549/ATCC NSCLC; 14.2% in the experiment on 786-0 renal; 102% in the experiment with K-562 leukemia; 92.8% with MALME-3M melanoma; 65.3% with MDA-MB-231 breast. Moreover, the growth in the experiment with RXF 393 renal is 60.4%; in the experiment on SF-268 CNS, 65.2%; in the experiment on SF-295 CNS, 65.1%; in the experiment with SF-539 CNS, 42%; in the experiment on UACC-257 melanoma, 91.4%; in the experiment on M14 melanoma, 41.8%.

On to `Cc1nc([C@H]2CC[C@H]3[C@@H]4CCC5=CC(=O)CC[C@]5(C)[C@H]4CC[C@]23C)cs1`, for which the growth is 49.9% with NCI-H23 lung; 76.9% in the experiment with NCI-H226 lung; 116% in the experiment on NCI-H322M lung; 104% in the experiment with HOP-62 NSCLC; 41.5% in the experiment with NCI-H460 lung; 85% with HOP-92 NSCLC. Moreover, the growth in the experiment on NCI-H522 lung is 22%; in the experiment on A549/ATCC NSCLC, 63.3%; in the experiment on 786-0 renal, 62.7%; in the experiment on DU-145 prostate, 99.7%; with K-562 leukemia it was 18%; in the experiment on MALME-3M melanoma, 99.5%. Besides, the growth in the experiment on MDA-MB-231 breast was 97.4%; in the experiment on SF-268 CNS, 91.7%; in the experiment on SF-295 CNS, 46.1%; with SF-539 CNS, 93.4%; with UACC-257 melanoma, 39.2%; in the experiment on M14 melanoma it was 74.1%.

For the compound `Cc1[nH]n(C(=O)c2ccncc2)c(=O)c1N=Nc1ccc(O)c(C(=O)O)c1`, the growth in the experiment on NCI-H23 lung is 106%; in the experiment with NCI-H226 lung, 86.3%; in the experiment with NCI-H322M lung, 91.3%; in the experiment on HOP-62 NSCLC, -3.17% (active); in the experiment with NCI-H460 lung it was 114%; in the experiment with HOP-92 NSCLC, 62.7%. Besides, the growth was 104% in the experiment on NCI-H522 lung; 21.9% in the experiment with A549/ATCC NSCLC; 113% with COLO 205 colon; 132% with DU-145 prostate; 91.1% in the experiment with K-562 leukemia; 94.2% with MALME-3M melanoma. Also, the growth was 94% in the experiment with MDA-MB-231 breast; 106% in the experiment with SF-268 CNS; 100% with SF-539 CNS; -14.1% (active) in the experiment on UACC-257 melanoma; 114% in the experiment with M14 melanoma.

`COc1ccc(NC(=O)/C=C/c2ccc(Cl)c(Cl)c2)cn1`: the growth with NCI-H23 lung was 84.7%; in the experiment on NCI-H226 lung, 68.3%; in the experiment on NCI-H322M lung, 91.6%; in the experiment with HOP-62 NSCLC, 90.1%; in the experiment on NCI-H460 lung, 99%; with HOP-92 NSCLC, 87.1%. Also, the growth in the experiment with NCI-H522 lung is 79.9%; in the experiment with A549/ATCC NSCLC, 79.1%; in the experiment on 786-0 renal it was 85.6%; in the experiment on DU-145 prostate, 96.7%; in the experiment on K-562 leukemia it was 58%; with MALME-3M melanoma, 92%. Moreover, the growth is 95% with MDA-MB-231 breast; 89.4% in the experiment on RXF 393 renal; 95.7% in the experiment with SF-268 CNS; 84.5% with SF-295 CNS; 98.2% with SF-539 CNS; 79.9% with UACC-257 melanoma. For the same compound, in the experiment on M14 melanoma, the growth is 95.9%.

Turning to `CCOC(=O)c1ccccc1SC(C[N+](=O)[O-])c1ccccc1` (stereo not drawn), the growth with NCI-H23 lung was 99.1%; in the experiment on NCI-H226 lung, 86.2%; with NCI-H322M lung, 116%; with HOP-62 NSCLC, 118%; in the experiment with NCI-H460 lung, 107%; in the experiment with HOP-92 NSCLC it was 90.5%. Further, the growth with NCI-H522 lung was 88.8%; with A549/ATCC NSCLC, 78.7%; with 786-0 renal it was 98.7%; in the experiment on DU-145 prostate it was 90.9%; in the experiment with K-562 leukemia, 56.8%; in the experiment on MALME-3M melanoma, 98%. The growth was 96.6% in the experiment on MDA-MB-231 breast; 62.9% with RXF 393 renal; 104% with SF-268 CNS; 99.7% in the experiment with SF-295 CNS; 90% with SF-539 CNS; 84.4% with UACC-257 melanoma. Also, the growth with M14 melanoma was 68.9%.

On to `Cc1cc(C#Cc2ccccc2)ccc1-n1c(/C=C/c2ccc(F)cc2)nc2ccccc2c1=O`, for which the growth in the experiment with NCI-H23 lung was 71.5%; with NCI-H226 lung, 84.7%; in the experiment on NCI-H322M lung, 87.5%; in the experiment on HOP-62 NSCLC it was 122%; in the experiment with NCI-H460 lung, 63.6%; in the experiment with HOP-92 NSCLC, 39.2%. The growth in the experiment on NCI-H522 lung was 64.1%; with A549/ATCC NSCLC, 68.5%; in the experiment with 786-0 renal it was 80.4%; with DU-145 prostate, 98.5%; in the experiment on K-562 leukemia, 48.5%; with MDA-MB-231 breast, 75.9%. Moreover, the growth in the experiment on RXF 393 renal was 99.1%; with SF-268 CNS, 86.4%; in the experiment on SF-539 CNS, 102%; with UACC-257 melanoma, 86.7%; in the experiment with M14 melanoma, 81.2%.

With `Cc1cc(C)c2c(n1)sc1c(Nc3ccc(O)cc3)ncnc12`, the growth with NCI-H23 lung was 9.96% (active); with NCI-H226 lung, 32.4%; in the experiment on NCI-H322M lung it was 46.2%; in the experiment with HOP-62 NSCLC it was 18.5%; with NCI-H460 lung, 10.1%; in the experiment with HOP-92 NSCLC it was 35.5%. Moreover, the growth with NCI-H522 lung was 32.4%; in the experiment on A549/ATCC NSCLC, 26.7%; with 786-0 renal, 12.6%; with DU-145 prostate, 21.3%; in the experiment on K-562 leukemia, 45.1%; with MALME-3M melanoma it was 63.9%. Also, the growth is 59% with MDA-MB-231 breast; 32% in the experiment on RXF 393 renal; 19.3% in the experiment with SF-268 CNS; 18.3% in the experiment with SF-295 CNS; 3.84% (active) with SF-539 CNS; 38.7% in the experiment on UACC-257 melanoma. In addition, in the experiment with M14 melanoma, the growth is -21.5% (active).

Regarding `Cc1[nH]nc2ccc3nc(-c4ccc5[nH]ncc5c4)c4c(c3c12)CCCC4`, the growth with NCI-H23 lung is 31.1%; with NCI-H226 lung it was 16.2%; in the experiment with NCI-H322M lung, 36.9%; in the experiment with HOP-62 NSCLC it was 18.5%; in the experiment with NCI-H460 lung, 19.3%; in the experiment on HOP-92 NSCLC it was 2.41% (active). Moreover, the growth in the experiment on NCI-H522 lung was 0.13% (active); in the experiment with A549/ATCC NSCLC it was 12.6%; with 786-0 renal, 34.4%; in the experiment with DU-145 prostate, 33.9%; with K-562 leukemia it was 14.3%; in the experiment with MALME-3M melanoma, 7.88% (active). Further, the growth in the experiment with MDA-MB-231 breast was 42.6%; in the experiment on RXF 393 renal, 9.13% (active); in the experiment with SF-268 CNS it was 33.8%; in the experiment on SF-295 CNS, 31.1%; with SF-539 CNS it was 18.7%; in the experiment on UACC-257 melanoma, 50.6%. For the same compound, in the experiment with M14 melanoma, the growth is 18.9%.

For the compound `COc1cccc(NC(=O)c2c(-c3ccccc3)c(-c3ccccc3)n[nH]c2=O)c1`, the growth in the experiment with NCI-H23 lung is 101%; with NCI-H226 lung, 100%; with NCI-H322M lung, 111%; in the experiment with HOP-62 NSCLC it was 102%; in the experiment on NCI-H460 lung, 98%; with HOP-92 NSCLC, 112%. Further, the growth in the experiment with NCI-H522 lung is 89.2%; in the experiment with A549/ATCC NSCLC, 100%; with 786-0 renal it was 97.6%; with DU-145 prostate it was 106%; in the experiment with K-562 leukemia it was 81.9%; with MALME-3M melanoma, 101%. Besides, the growth with MDA-MB-231 breast is 102%; in the experiment with RXF 393 renal, 103%; with SF-268 CNS it was 105%; in the experiment on SF-539 CNS, 101%; in the experiment with UACC-257 melanoma, 97.9%; with M14 melanoma, 103%.
